The values below come from PubChem BioAssay (NCATS).

The source made the active and inactive calls. How the calls were made is not given here.
Potency means the concentration at half of the fitted maximal effect.

The subject of the assay is HIV-1 nucleocapsid protein NCp7 (binding to TG oligonucleotide). Description: HIV Nucleocapsid (AID 346).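 Further: potency is for inhibitors that block NC binding and lower polarization.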 The following applies: HIV-1 NC / fluorescein-TGTGTGTG probe, fluorescence polarization. The procedure, abridged: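 10 nM TG4xF probe with 100 nM nucleocapsid protein in high-salt Hepes pH 7.5 (250mM NaCl) containing 1uM ZnCl2 and reducing agents. Compound inhibition of binding was read as fluorescein polarization after 1 hr at room temperature.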
On to `O=c1c(-c2cc(F)cc(F)c2)nc2cnc(Oc3ccccc3)nc2n1C[C@H]1CCCO1`, for which the Potency was > 20 µM (inactive).

With `COc1ccc(C(=O)N2CCC3(CCN(Cc4ccccc4OC)CC3)CC2)cc1`, the Potency is > 20 µM (inactive).

Turning to `c1cncc(-c2ccc3ncnc(N4CCNCC4)c3c2)c1`, the Potency is > 20 µM (inactive).

Take `CN(C)c1ccc(-c2nc(N(C)Cc3ccco3)c3ccccc3n2)cc1`: the Potency was > 20 µM (inactive).

For `Cn1cc(-c2nc3cnc(OCc4ccccc4)nc3n(CCC#N)c2=O)c2ccccc21`, the Potency was > 20 µM (inactive).

Regarding `COc1ccc(-c2nc3cnc(OC)nc3n(CCc3ccccc3)c2=O)cc1`, the Potency was > 20 µM (inactive).

On to `CN(C)C(=O)c1ccc(-c2nc(NCc3cccnc3)c3ccccc3n2)cc1`, for which the Potency was > 20 µM (inactive).

Consider `COc1ccccc1CNc1ccnc(-c2ccc3c(c2)OCO3)n1`, for which the Potency was > 20 µM (inactive).

Consider `COCCn1c(=O)c(-c2ccccc2)nc2cnc(Oc3cccc(Cl)c3)nc21`, for which the Potency is > 20 µM (inactive).

For the molecule `COc1cccc(-c2cncnc2Nc2ccccc2)c1`, the Potency is > 20 µM (inactive).

For the molecule `COCCn1c(=O)c(-c2cn(C)c3ccccc23)nc2cncnc21`, the Potency is 11.9 µM (inactive).

With `O=C(Oc1ccccc1)N1CCC2(CC1)CCN(c1cccc(-c3ccccc3)c1)CC2`, the Potency is > 20 µM (inactive).

Turning to `O=C(c1cccc(F)c1)N1CCC2(CCCN(Cc3nccs3)C2)CC1`, the Potency is > 20 µM (inactive).

For `COc1cccc(Nc2ncc3nc(C)c(=O)n(-c4ccccc4)c3n2)c1`, the Potency is > 20 µM (inactive).

As for `COc1ccc(Oc2ncc3nc(-c4ccc(F)cc4)c(=O)n(C[C@H]4CCCO4)c3n2)cc1`, the Potency was > 20 µM (inactive).
